{"source": "paper PMC6919601", "about": "“Identification of Plasmodium dipeptidyl aminopeptidase allosteric inhibitors by high throughput screening” (PLoS ONE, 2019)", "note": "Screen size: about 110,000 compounds; about 230 (0.21%) showed an effect of 50% or more. This excerpt belongs to a sample that is enriched for strong results."}
{"biological_target": "DPAP1 (Plasmodium falciparum, UniProt Q8IIJ9)", "sequence (Q8IIJ9 whole entry, looked up)": "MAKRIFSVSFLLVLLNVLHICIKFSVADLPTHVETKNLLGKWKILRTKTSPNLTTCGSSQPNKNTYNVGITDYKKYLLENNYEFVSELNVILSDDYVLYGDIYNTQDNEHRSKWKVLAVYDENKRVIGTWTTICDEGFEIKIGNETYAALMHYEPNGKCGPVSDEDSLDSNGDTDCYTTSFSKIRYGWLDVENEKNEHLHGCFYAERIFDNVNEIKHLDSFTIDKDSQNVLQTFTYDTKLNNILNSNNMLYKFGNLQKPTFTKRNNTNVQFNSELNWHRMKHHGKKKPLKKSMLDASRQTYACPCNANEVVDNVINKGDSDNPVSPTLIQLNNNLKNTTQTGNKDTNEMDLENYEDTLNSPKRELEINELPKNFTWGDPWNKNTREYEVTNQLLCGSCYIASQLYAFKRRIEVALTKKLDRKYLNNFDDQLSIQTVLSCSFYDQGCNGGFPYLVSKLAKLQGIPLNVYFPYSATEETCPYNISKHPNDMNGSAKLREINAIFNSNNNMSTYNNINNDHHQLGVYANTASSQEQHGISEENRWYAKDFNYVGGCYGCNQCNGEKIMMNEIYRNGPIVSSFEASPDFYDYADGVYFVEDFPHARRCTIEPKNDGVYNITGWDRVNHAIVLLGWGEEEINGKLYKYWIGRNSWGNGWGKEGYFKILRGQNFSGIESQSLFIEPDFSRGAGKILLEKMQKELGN", "assay": "primary screen, percent inhibition; read by cleavage of a fluorogenic dipeptide substrate; higher = more effect of the substance", "design": "species or system P. falciparum D10 trophozoite lysates; single well", "units": {"% Inhibition @ 10 uM": "%"}}
{"compound": "CC(C)C(=O)NC(c1ccc(Cl)cc1)c1ccc2cccnc2c1O", "note": "(centres unmarked);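 further: 30 min substrate incubation versus DMSO and 10 µM JCP410 controls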", "% Inhibition @ 10 uM": -8.88}
{"compound": "CCOC(=O)c1cnn(C(C)(C)C)c1C1CCN(C(=O)OC(C)(C)C)CC1", "% Inhibition @ 10 uM": -2.83}
{"compound": "COc1ccccc1S(=O)Cc1ccc(C(=O)NCCc2ccc(Cl)cc2)o1", "note": "(centres unmarked)", "% Inhibition @ 10 uM": -4.96}
{"compound": "CCn1c2ccccc2c2nnc(N3CCC(C)CC3)nc21", "% Inhibition @ 10 uM": -3.1}
{"compound": "Cc1cccc(CN2CCCC(O)C2)c1", "note": "(centres unmarked)", "% Inhibition @ 10 uM": -0.828}
{"compound": "NC(=O)c1sc2nc(N3CCOCC3)c3c(c2c1N)CCCC3", "% Inhibition @ 10 uM": 50.2}
{"compound": "Oc1ncnc2sc3c(c12)CCN(Cc1ccccc1)C3", "% Inhibition @ 10 uM": 6.74}
{"compound": "Cc1cc(-c2ccco2)c(C#N)c(N)n1", "% Inhibition @ 10 uM": 1.38}
{"compound": "Cc1nc2ccc(S(=O)(=O)NC(C(=O)NCCc3ccccc3)C(C)C)cc2s1", "note": "(centres unmarked)", "% Inhibition @ 10 uM": -0.0115}
{"compound": "COc1ccccc1CNC(=O)c1c2c(nn1C)-c1ccccc1SC2", "% Inhibition @ 10 uM": 8.62}
{"compound": "O=C1C(Sc2ccccc2)=C(O)c2cccc3cccc1c23", "% Inhibition @ 10 uM": 68.7}
{"compound": "CSc1nnc2c(n1)[nH]c1ccc(C)cc12", "% Inhibition @ 10 uM": 2.51}
{"compound": "NC(=O)c1c(NC(=O)COc2ccc(Cl)cc2)sc2c1CCCCC2", "% Inhibition @ 10 uM": 65.1}
{"compound": "Cc1ccccc1-c1ccccc1N", "% Inhibition @ 10 uM": -0.305}
{"compound": "COc1ccc2nc3sc(C(=O)NCCN(C)Cc4ccccc4)cc3cc2c1", "% Inhibition @ 10 uM": -2.12}
{"compound": "CCOC(=O)c1c(NC(=O)C23CC4CC(CC(C4)C2)C3)sc2c1CCCC2", "% Inhibition @ 10 uM": -1.36}
{"compound": "O=C(Cc1nnc(-c2ccc(Br)cc2)o1)NC1CCN(Cc2ccccc2)CC1", "% Inhibition @ 10 uM": 2.28}
{"compound": "CN(Cc1ccccc1)C(=O)c1ccc(C(C)(C)C)cc1", "% Inhibition @ 10 uM": 8.01}
{"compound": "Cc1ccc(C)c(-n2c(CNC(=O)c3cccc(F)c3)nnc2SCC(=O)Nc2nccs2)c1", "% Inhibition @ 10 uM": 73.7}
{"compound": "COc1ccc2c(COc3ccc4c(=O)c(-c5ccccc5)coc4c3)cc(=O)oc2c1", "% Inhibition @ 10 uM": -2.91}
{"compound": "CC1(C)CC2=NC(S)=C(C#N)C(c3cccnc3)C2=C(O)C1", "note": "(centres unmarked)", "% Inhibition @ 10 uM": 67.3}
{"compound": "Cc1sc2[nH]c(=O)n(-c3ccc(Cl)c(Cl)c3)c(=O)c2c1C", "% Inhibition @ 10 uM": -0.711}
{"compound": "OC1(c2ccc(Cl)cc2)CCN(Cc2ccc(F)c(F)c2)CC1", "% Inhibition @ 10 uM": -7.42}
{"compound": "N#CC1=C2SCN(Cc3ccco3)CN2C(=O)CC1c1ccc(Cl)cc1", "note": "(centres unmarked)", "% Inhibition @ 10 uM": 42.2}
{"compound": "O=C(Nc1ccc(F)c(Cl)c1)c1cc2nc(C(F)F)cc(C(F)F)n2n1", "% Inhibition @ 10 uM": -8.02}
{"compound": "Cc1cc(C)c2oc(C(=O)Nc3nnc(C(C)C)s3)cc(=O)c2c1", "% Inhibition @ 10 uM": 53.6}
{"compound": "CCc1ccc(CNC(=O)NCc2noc3ccc(C)cc23)cc1", "% Inhibition @ 10 uM": 2.19}
{"compound": "CC1=CC2=NC(=O)/C(=C\\c3ccc(-c4ccccc4Cl)o3)C(=N)N2O1", "% Inhibition @ 10 uM": -1.65}
{"compound": "COc1ccc(Br)cc1C1CC(=O)N2CN(C3CCCCC3)CSC2=C1C#N", "note": "(centres unmarked)", "% Inhibition @ 10 uM": 60.2}
{"compound": "CCn1c(C)cc(/C=C2\\NC(=O)N(CC(=O)Nc3ccc(F)cc3)C2=O)c1C", "% Inhibition @ 10 uM": 0.528}
{"compound": "Cc1ccc(-c2nn3c(C4COc5ccccc5O4)nnc3s2)cc1C", "note": "(centres unmarked)", "% Inhibition @ 10 uM": 2.89}
{"compound": "Cc1cccc(-n2c(C)cc(/C=C3\\C(=N)N4N=C(S(C)(=O)=O)SC4=NC3=O)c2C)c1", "% Inhibition @ 10 uM": 52.6}
{"compound": "CC1C(C#N)=C(SCC(=O)c2ccc(Cl)cc2)N=C2CC(C)(C)CC(O)=C21", "note": "(centres unmarked)", "% Inhibition @ 10 uM": 45.5}
{"compound": "Cc1ccc(-c2cc(C(F)F)n3ncc(C(=O)n4c(C)nc5ccccc54)c3n2)cc1", "% Inhibition @ 10 uM": 50}
{"compound": "C(=C\\c1ccccc1)/CN1CCN(C2CCN(CCc3ccccc3)CC2)CC1", "% Inhibition @ 10 uM": 97.7}
{"compound": "COc1ccccc1CNC(=O)Nc1cn(CC(C)C)c(=O)c2ccccc12", "% Inhibition @ 10 uM": -4.21}
{"compound": "CCOC(=O)N1CCC(NC(=O)Cc2cn(C)c3ccccc23)CC1", "% Inhibition @ 10 uM": -2.41}
{"compound": "COc1cc(-c2nnc3sc(-c4ccc(C(C)(C)C)cc4)nn23)cc(OC)c1OC", "% Inhibition @ 10 uM": 2.89}
{"compound": "CC(=O)c1c(C)nc(S)c(C#N)c1-c1ccc(Cl)cc1", "% Inhibition @ 10 uM": 33.7}
{"compound": "Cc1ccc(C(C)C)c(OCC(O)CN2CC(C)OC(C)C2)c1", "note": "(centres unmarked)", "% Inhibition @ 10 uM": -1.15}
{"compound": "Cc1ccc(S(=O)(=O)N2CCCN(S(=O)(=O)c3ccc(C)c(C)c3)CC2)cc1C", "% Inhibition @ 10 uM": 22.6}
{"compound": "N#Cc1c(-c2cccs2)cc(-c2ccccc2)nc1S", "% Inhibition @ 10 uM": 20.6}
{"compound": "Cc1cc(C)c2oc(C(=O)Nc3nnc(CC(C)C)s3)cc(=O)c2c1", "% Inhibition @ 10 uM": 3.51}
{"compound": "Cc1ccc(-c2nc(CSCC(=O)Nc3cc(C)on3)c(C)o2)cc1", "% Inhibition @ 10 uM": -2.14}
{"compound": "CC1=C(C)CC(C(=O)Nc2cccc(F)c2)C(C(=O)O)C1", "note": "(centres unmarked)", "% Inhibition @ 10 uM": -2.22}
{"compound": "OC(COc1cccc2ccccc12)CN1CCN(CC(O)COc2cccc3ccccc23)CC1", "note": "(centres unmarked)", "% Inhibition @ 10 uM": 51.4}
{"compound": "CC(=O)ON1C(=O)C(c2ccccc2)=C(c2ccccc2)C1=O", "% Inhibition @ 10 uM": 82}
{"compound": "CC1=C(C#N)C(c2cccnc2)C2=C(O)CC(C)(C)CC2=N1", "note": "(centres unmarked)", "% Inhibition @ 10 uM": -4.03}
{"compound": "CCOc1cccc(-n2cc(-c3ccccc3)nc2S)c1", "% Inhibition @ 10 uM": 42.6}
{"compound": "Cc1ccccc1C1CC(=O)N2CN(C3CCCCC3)CSC2=C1C#N", "note": "(centres unmarked)", "% Inhibition @ 10 uM": 24}
{"compound": "CCc1ccc(C2CC(=O)N3CN(Cc4ccccc4)CSC3=C2C#N)cc1", "note": "(centres unmarked)", "% Inhibition @ 10 uM": 39.2}
{"compound": "CCOc1ccc(C2CC(=O)N3CN(Cc4ccco4)CSC3=C2C#N)cc1", "note": "(centres unmarked)", "% Inhibition @ 10 uM": 43.4}
{"compound": "CCCNS(=O)(=O)c1cc(-c2cc(C)no2)ccc1OC", "% Inhibition @ 10 uM": -8.89}
{"compound": "CCOC(=O)/C=C(\\C)N1N=C2c3cc(OC)ccc3CCC2C1c1ccccc1", "note": "(centres unmarked)", "% Inhibition @ 10 uM": 2}
{"compound": "Cc1nc2c3ccccc3n3c(CCCC(=O)O)nnc3n2n1", "% Inhibition @ 10 uM": -2.92}
{"compound": "Cc1ccc(NC(=O)COc2ccc(C)cc2C)cc1", "% Inhibition @ 10 uM": -8.06}
{"compound": "Cc1cc(Cl)ccc1N(CC(=O)Nc1ccc2c(c1)OCO2)S(=O)(=O)c1ccccc1", "% Inhibition @ 10 uM": 8.03}
{"compound": "CCCOc1ccc(C(=O)CCNC(Cc2c[nH]c3ccccc23)C(=O)O)cc1", "note": "(centres unmarked)", "% Inhibition @ 10 uM": 81.9}
{"compound": "O=C(c1ccccn1)c1conc1C(=O)c1ccc(Br)cc1", "% Inhibition @ 10 uM": 3.72}
{"compound": "CC(C)Cc1c(C#N)c(N)nc(S)c1C#N", "% Inhibition @ 10 uM": 78.5}
{"compound": "COc1cc(-c2cc(NC(=O)c3noc4c3COc3ccccc3-4)on2)cc(OC)c1OC", "% Inhibition @ 10 uM": 4.86}
{"compound": "O=C(CCNS(=O)(=O)c1ccc2nc(O)ccc2c1)NC1CCCc2ccccc21", "note": "(centres unmarked)", "% Inhibition @ 10 uM": -2.26}
{"compound": "CC(C)CC(NC(=O)N1CCC(N2CCCCC2)CC1)C(=O)NCC#N", "note": "(centres unmarked)", "% Inhibition @ 10 uM": -0.972}
{"compound": "N#Cc1ccc(-c2cccnc2)nc1SCC(=O)O", "% Inhibition @ 10 uM": -2.45}
{"compound": "O=c1[nH]c(=S)[nH]c2sc3c(c12)CCC1(CCCCC1)C3", "% Inhibition @ 10 uM": 5.93}
